In PubChem BioAssay (EPA / NIEHS) one finds outcome and AC50 data, which are given here for 20 molecules.

“And” between values parts separate entries of the source, which are not always exact repeats. Equal entries are not always repeated. Inconclusive results are not listed. The source holds several records for some structures; these can differ, active in one and inactive in another. The source made the active and inactive calls. The calls were made as follows, unless noted: active = hit-call score of the fitted dose curve at least 0.9, where 1 is the maximum; inactive = score below 0.9.

Assay [1] has as its target human RAR-related Orphan Receptor beta (RORb), RORB (gene 6096) (UniProt Q92753). Nature of the assay: ATG_RORb_TRANS: Attagene TRANS-FACTORIAL HepG2 Assay for human RAR-related Orphan Receptor beta (RORb) (AID 2283010; active = hit-call score of the fitted dose curve at least 0.9, where 1 is the maximum). A digest of the protocol: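 HepG2 cells transiently transfected with GAL4-UAS reporter units expressing chimeric NR-Gal4 protein; reporter mRNA measured 24 h after dosing by RT-PCR, 6-FAM labelling and capillary electrophoresis. Gain-of-signal fitted relative to DMSO baseline.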

Assay [2] addresses Retinoic acid receptor RXR-alpha (Homo sapiens) (UniProt P19793). Briefly: ATG_RXRa_TRANS: Attagene TRANS-FACTORIAL HepG2 Assay for human Retinoid X Receptor alpha (RXRa) (AID 2283012; active = hit-call score of the fitted dose curve at least 0.9, where 1 is the maximum). In a few lines:
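HepG2 cells transiently transfected with GAL4-UAS reporter units and chimeric RXRa-Gal4 protein, treated 24 h. Reporter mRNA measured by RT-PCR, fluorescent labelling, HpaI digestion and capillary electrophoresis. Induction fitted against DMSO.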

For assay [3], the target named is human RAR-related Orphan Receptor gamma (RORg), RORC (gene 6097) (UniProt P51449). Briefly: ATG_RORg_TRANS: Attagene TRANS-FACTORIAL HepG2 Assay for human RAR-related Orphan Receptor gamma (RORg) (AID 2283011; active = hit-call score of the fitted dose curve at least 0.9, where 1 is the maximum). A digest of the protocol:
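Activity is scored as increase in GAL4-UAS reporter mRNA over DMSO, detected by fluorescent RT-PCR and capillary electrophoresis in HepG2 cells transiently expressing a RORg-Gal4 chimera, 24 h after dosing.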

Assay [4] has as its target human Thyroid Receptor alpha (THRa1), THRA (gene 7067) (UniProt P10827). Nature of the assay: ATG_THRa1_TRANS: Attagene TRANS-FACTORIAL HepG2 Assay for human Thyroid Receptor alpha (THRa1) (AID 2283014; active = hit-call score of the fitted dose curve at least 0.9, where 1 is the maximum). In a few lines:
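First, HepG2 cells receive multiple GAL4-UAS reporter units and the chimeric receptor. They are then dosed for 24 h, after which RNA is reverse-transcribed, amplified, labelled, HpaI-cut and sized by capillary electrophoresis; gain relative to DMSO is scored.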

Assay [5] has as its target human Retinoid X Receptor beta (RXRb), RXRB (gene 6257) (UniProt P28702). Briefly: ATG_RXRb_TRANS: Attagene TRANS-FACTORIAL HepG2 Assay for human Retinoid X Receptor beta (RXRb) (AID 2283013; active = hit-call score of the fitted dose curve at least 0.9, where 1 is the maximum). In a few lines: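 HepG2 cells were transiently transfected with multiplexed GAL4-UAS reporters and a chimeric RXRb-Gal4 construct, then exposed for 24 h. Reporter mRNA was quantified by RT-PCR, FAM labeling, HpaI digestion and capillary electrophoresis; gain of signal was scored against DMSO.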

Read-out in assay [6]: E-selectin (Homo sapiens) (UniProt P16581)
Briefly: BSK_3C_Eselectin: BioMAP Diversity Plus: 3C Assay for Eselectin Biomarker Activity (AID 2283015).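 As to outcome: cell surface E-selectin protein quantified by ELISA 24 h after dosing.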 To be noted: primary human endothelial cells (HUVEC); actives raise or lower the signal. In a few lines: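 Human vascular endothelium from umbilical vein is exposed to test chemicals for 24 h. E-selectin levels are read by ELISA and compared with DMSO controls.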

Read-out in assay [7]: Interleukin-1 alpha (IL1a), IL1A (gene 3552)
Nature of the assay: BSK_BE3C_IL1a: BioMAP Diversity Plus: BE3C Assay for Interleukin-1 alpha (IL1a) Biomarker Activity (AID 2283016). To be noted: primary human bronchial epithelial cells; actives raise or lower the signal. A digest of the protocol:
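Human primary bronchial epithelial cells, 24 h chemical exposure; IL-1a quantified by ELISA, fitted bidirectionally against DMSO. Cytotoxicity assessed in parallel by SRB total-protein staining at the time of measurement.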

Read-out in assay [8]: Monocyte Chemoattractant Protein-1 (MCP1), CCL2 (gene 6347)
Nature of the assay: BSK_3C_MCP1: BioMAP Diversity Plus: 3C Assay for Monocyte Chemoattractant Protein-1 (MCP1) Biomarker Activity (AID 2283017). The following applies: primary human endothelial cells (HUVEC); actives raise or lower the signal. A digest of the protocol: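 Endothelial cells from human umbilical vein are dosed with chemical, cultured 24 h, then assayed for MCP-1 by ELISA; both increases and decreases are modelled against DMSO controls.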

Read-out in assay [9]: Monocyte Chemoattractant Protein-1 (MCP1), CCL2 (gene 6347)
Nature of the assay: BSK_4H_MCP1: BioMAP Diversity Plus: 4H Assay for Monocyte Chemoattractant Protein-1 (MCP1) Biomarker Activity (AID 2283018). The following applies: primary human endothelial cells (HUVEC); actives raise or lower the signal. A digest of the protocol: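 Human umbilical vein endothelial cells (4H system) exposed to chemicals for 24 h in 96-well format. MCP-1 measured by ELISA; bidirectional fitting against DMSO, with SRB total-protein staining in parallel cultures for cytotoxicity.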

Read-out in assay [10]: Human Leukocyte Antigen - DR isotype (HLADR), HLA-DRA (gene 3122)
Nature of the assay: BSK_3C_HLADR: BioMAP Diversity Plus: 3C Assay for Human Leukocyte Antigen - DR isotype (HLADR) Biomarker Activity (AID 2283019).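 As to outcome: ELISA of cell-surface HLA-DR on HUVEC 24 h after dosing.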 To be noted: primary human endothelial cells (HUVEC); actives raise or lower the signal. In a few lines:
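Endothelial cells from human umbilical vein are treated with test chemical; after 24 h, HLA-DR levels are measured by ELISA. Data are fitted in both directions using DMSO as the baseline.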

human RAR-related Orphan Receptor beta (RORb), RORB (gene 6096), sequence (Q92753 whole entry, looked up, the tested form may be a part): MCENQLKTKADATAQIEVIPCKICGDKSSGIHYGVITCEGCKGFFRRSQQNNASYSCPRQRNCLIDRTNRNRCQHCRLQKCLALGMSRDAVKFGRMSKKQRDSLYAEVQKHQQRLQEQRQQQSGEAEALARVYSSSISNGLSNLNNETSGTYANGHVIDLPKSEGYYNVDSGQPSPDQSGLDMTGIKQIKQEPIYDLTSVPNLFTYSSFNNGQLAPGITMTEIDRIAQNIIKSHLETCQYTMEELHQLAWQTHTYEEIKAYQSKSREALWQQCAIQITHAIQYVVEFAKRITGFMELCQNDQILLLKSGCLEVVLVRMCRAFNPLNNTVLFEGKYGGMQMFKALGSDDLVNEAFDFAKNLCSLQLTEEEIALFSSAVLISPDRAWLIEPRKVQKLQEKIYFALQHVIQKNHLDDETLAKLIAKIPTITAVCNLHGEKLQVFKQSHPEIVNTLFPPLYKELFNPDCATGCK
human RAR-related Orphan Receptor gamma (RORg), RORC (gene 6097), sequence (P51449 whole entry, looked up, the tested form may be a part): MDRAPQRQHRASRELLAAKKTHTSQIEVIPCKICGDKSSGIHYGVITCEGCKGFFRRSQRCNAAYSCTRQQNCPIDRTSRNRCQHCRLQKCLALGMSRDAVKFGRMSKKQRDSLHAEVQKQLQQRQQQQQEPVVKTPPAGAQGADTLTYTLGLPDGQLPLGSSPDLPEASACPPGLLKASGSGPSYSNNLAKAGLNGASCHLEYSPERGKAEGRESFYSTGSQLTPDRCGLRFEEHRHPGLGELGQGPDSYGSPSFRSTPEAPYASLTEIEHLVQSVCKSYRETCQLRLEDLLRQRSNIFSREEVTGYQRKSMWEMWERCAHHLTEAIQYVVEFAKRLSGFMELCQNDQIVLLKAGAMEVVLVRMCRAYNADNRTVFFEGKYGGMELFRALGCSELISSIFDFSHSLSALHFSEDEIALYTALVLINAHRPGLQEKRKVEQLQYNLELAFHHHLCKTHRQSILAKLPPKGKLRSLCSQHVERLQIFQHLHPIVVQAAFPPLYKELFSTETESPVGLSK
Retinoic acid receptor RXR-alpha (Homo sapiens), sequence (P19793 whole entry, looked up, the tested form may be a part): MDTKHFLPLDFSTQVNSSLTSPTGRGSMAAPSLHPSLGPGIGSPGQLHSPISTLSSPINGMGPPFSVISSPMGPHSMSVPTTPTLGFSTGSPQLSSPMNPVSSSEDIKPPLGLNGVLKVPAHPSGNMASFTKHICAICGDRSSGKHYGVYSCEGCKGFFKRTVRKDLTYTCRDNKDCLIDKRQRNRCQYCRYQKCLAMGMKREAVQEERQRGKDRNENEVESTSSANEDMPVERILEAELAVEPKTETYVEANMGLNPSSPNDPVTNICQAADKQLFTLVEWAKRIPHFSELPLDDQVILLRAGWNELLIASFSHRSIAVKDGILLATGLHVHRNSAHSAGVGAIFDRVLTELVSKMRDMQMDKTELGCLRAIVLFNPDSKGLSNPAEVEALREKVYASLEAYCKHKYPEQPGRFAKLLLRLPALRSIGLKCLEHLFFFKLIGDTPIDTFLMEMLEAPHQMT
E-selectin (Homo sapiens), sequence (P16581 whole entry, looked up): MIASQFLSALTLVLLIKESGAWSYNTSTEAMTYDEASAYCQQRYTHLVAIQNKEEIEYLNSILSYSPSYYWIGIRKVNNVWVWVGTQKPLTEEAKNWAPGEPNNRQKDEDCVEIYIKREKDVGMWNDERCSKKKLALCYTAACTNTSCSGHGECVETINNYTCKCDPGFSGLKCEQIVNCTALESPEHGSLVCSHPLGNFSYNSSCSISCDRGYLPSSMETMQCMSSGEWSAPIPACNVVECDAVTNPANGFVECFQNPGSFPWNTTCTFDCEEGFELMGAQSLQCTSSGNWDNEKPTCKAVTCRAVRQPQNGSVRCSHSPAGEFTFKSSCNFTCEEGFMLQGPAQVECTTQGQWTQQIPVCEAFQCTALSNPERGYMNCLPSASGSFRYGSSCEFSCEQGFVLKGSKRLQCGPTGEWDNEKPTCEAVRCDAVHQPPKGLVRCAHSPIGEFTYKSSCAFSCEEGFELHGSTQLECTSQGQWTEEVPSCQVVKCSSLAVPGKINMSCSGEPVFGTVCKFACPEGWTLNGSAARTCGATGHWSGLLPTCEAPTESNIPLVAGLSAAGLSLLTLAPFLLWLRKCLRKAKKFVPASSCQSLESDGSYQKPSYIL
human Retinoid X Receptor beta (RXRb), RXRB (gene 6257), sequence (P28702 whole entry, looked up, the tested form may be a part): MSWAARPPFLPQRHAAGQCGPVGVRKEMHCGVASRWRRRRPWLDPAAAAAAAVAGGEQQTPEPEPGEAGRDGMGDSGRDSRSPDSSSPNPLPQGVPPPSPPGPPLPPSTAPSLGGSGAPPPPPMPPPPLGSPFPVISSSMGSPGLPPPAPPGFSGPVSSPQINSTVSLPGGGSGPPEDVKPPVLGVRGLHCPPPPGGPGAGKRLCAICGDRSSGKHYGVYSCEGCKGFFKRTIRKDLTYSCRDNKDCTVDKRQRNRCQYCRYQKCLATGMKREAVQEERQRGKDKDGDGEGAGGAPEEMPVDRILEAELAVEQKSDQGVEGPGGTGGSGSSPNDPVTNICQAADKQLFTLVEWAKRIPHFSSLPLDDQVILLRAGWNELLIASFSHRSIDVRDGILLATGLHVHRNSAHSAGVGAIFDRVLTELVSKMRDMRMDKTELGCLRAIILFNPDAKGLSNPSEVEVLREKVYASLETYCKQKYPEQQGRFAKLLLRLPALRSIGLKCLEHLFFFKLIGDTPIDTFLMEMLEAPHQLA
human Thyroid Receptor alpha (THRa1), THRA (gene 7067), sequence (P10827 whole entry, looked up, the tested form may be a part): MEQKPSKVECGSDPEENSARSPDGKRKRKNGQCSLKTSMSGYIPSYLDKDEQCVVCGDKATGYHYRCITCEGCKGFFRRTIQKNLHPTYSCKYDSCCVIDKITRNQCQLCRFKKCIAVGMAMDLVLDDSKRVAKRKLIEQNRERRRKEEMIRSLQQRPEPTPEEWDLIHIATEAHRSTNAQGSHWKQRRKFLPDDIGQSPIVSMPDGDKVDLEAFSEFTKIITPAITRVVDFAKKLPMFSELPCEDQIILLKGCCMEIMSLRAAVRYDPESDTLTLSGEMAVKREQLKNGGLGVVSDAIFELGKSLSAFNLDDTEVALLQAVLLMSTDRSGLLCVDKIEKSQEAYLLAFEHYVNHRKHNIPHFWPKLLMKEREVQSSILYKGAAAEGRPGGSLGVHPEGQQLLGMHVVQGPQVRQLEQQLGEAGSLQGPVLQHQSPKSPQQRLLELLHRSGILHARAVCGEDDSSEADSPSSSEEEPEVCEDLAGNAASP

As to `CC(C)OC(=O)c1ccccc1C(=O)OC(C)C`, the molecule was called inactive in assay [1] and in [2].
For the molecule `Nc1ccc(S(=O)(=O)Nc2nccs2)cc1`, in assay [1], the outcome was inactive.
One may read the AC50 as the concentration at which the activity in the assay is half-maximal. On to `CC(C)(C)c1ccc(OC2CCCCC2O)cc1` (stereo not drawn), for which the call in [1], in assay [3] and in assay [4] was inactive. For the same molecule, the AC50 in assay [2] is 26.2 µM (active).
With `COC(=O)C1CCC(C(=O)OC)CC1` (stereo not drawn), the molecule was classed as inactive in assay [2] and in [4].
`O=S(=O)(OCCOC(F)(F)F)C(F)(F)F`: the outcome in [2], in assay [5], in [6], in assay [7], in [8] and in assay [9] was inactive. Moreover, the result in [10] was inactive.
As for `O=S(=O)(OCC(F)F)C(F)(F)F`, the molecule was classed as inactive in assay [3], in [2], in assay [6], in assay [7], in assay [8] and in [9]. Besides, the outcome in assay [10] was inactive.
For the molecule `O=C(O)C(F)(F)C(F)(F)C(F)F`, the call in assay [3], in assay [2], in [4], in [6], in [7] and in [9] was inactive. Besides, the result in assay [10] was inactive.
Consider `CC(C)=CCCC(C)CCOC(=O)C(C)C` (stereo not drawn), for which the outcome in [3], in assay [5] and in assay [4] was inactive.
For the molecule `C=C(C)C(=O)OCC(F)(F)C(F)(F)C(F)(F)F`, the molecule was called inactive in [2], in assay [5], in [6], in assay [7], in [8] and in [9]. Moreover, the result in [10] was inactive.
In the case of `O=C(CC(=O)C(F)(F)C(F)(F)F)C(F)(F)F`, the molecule was called inactive in assay [2], in [4], in assay [6], in assay [7], in assay [9] and in [10]. Also, in assay [8], the AC50 is 30 µM (active) and 21.7 µM (active).
On to `CS(C)(=O)=O`, for which the call in assay [2], in [6], in assay [7], in assay [9] and in assay [10] was inactive.
Take `FC(F)(I)C(F)(F)C(F)(F)C(F)(F)I`: the result in assay [3], in assay [5] and in assay [9] was inactive. Moreover, the concentration at half-maximal activity (AC50) in assay [6] is 49 µM (active) and 50.6 µM (active) and 53.6 µM (active); in assay [7], 47.5 µM (active) and 46 µM (active) and 45 µM (active); in [8], 44.5 µM (active) and 49 µM (active) and 51.6 µM (active); in assay [9], 45.6 µM (active) and 19.3 µM (active); in assay [10], 50.2 µM (active) and 46.5 µM (active) and 59 µM (active).
Regarding `C#C[C@]1(O)CC[C@H]2[C@@H]3CCc4cc(OC)ccc4[C@H]3CC[C@@]21C`, the result in assay [2], in assay [5], in assay [4], in assay [6], in [8] and in assay [9] was inactive. Also, the results for the AC50 in assay [7] and in assay [10] were 998 nM (active) and 31.2 µM (active), respectively.
On to `OCCCC(F)(F)C(F)(F)C(F)(F)F`, for which the outcome in assay [2], in assay [6], in assay [7], in [8], in assay [9] and in assay [10] was inactive.
For `CCCCCCC(C)OC(=O)CCCCC(=O)OC(C)CCCCCC` (stereo not drawn), the molecule was classed as inactive in assay [2], in [6], in assay [7], in assay [8], in [9] and in [10].
As for `CCCCCCOC(=O)c1ccccc1`, the result in assay [2] and in [4] was inactive.
Consider `C=C(C)C(=O)OCCC(F)(F)C(F)(F)C(F)(F)C(F)(F)C(F)(C(F)(F)F)C(F)(F)F`, for which the result in assay [2], in assay [5], in assay [6], in assay [7], in assay [8] and in assay [9] was inactive. Further, the result in [10] was inactive.
`CCCCOCCOCCOC(=O)CCCCC(=O)OCCOCCOCCCC`: the molecule was called inactive in assay [3], in assay [4], in [6], in [7], in assay [9] and in [10].
For the molecule `OCCCC(F)(F)C(F)(F)C(F)(F)C(F)(F)C(F)(F)C(F)(F)C(F)(F)F`, the AC50 is 42.3 µM (active) in assay [2]; 23.3 µM (active) and 48.9 µM (active) in assay [6]; 44.1 µM (active) and 47.9 µM (active) in assay [7]; 30.8 µM (active) and 44.4 µM (active) in assay [8]; 45.7 µM (active) and 45.1 µM (active) in [9]; 44.1 µM (active) and 36.1 µM (active) in [10]. Further, the molecule was called inactive in assay [2].
With `CN(C)Cc1ccccc1O`, in assay [4], the molecule was called inactive.
